Test results taken from PubChem BioAssay.
Values without a mark were called inactive. For some assays here: Entries with a potency or affinity are not part of this list. The source made the active and inactive calls. Unless noted, no rule for the calls is given here.

Experiments:
[1] = antimalarial activity against Dd2 strain (AID 2302;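 active = growth inhibition above 50% at the single 2 µM test dose, taken to imply half-maximal potency below 2 µM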;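 also: 0% = DMSO untreated growth and 100% = chloroquine plus artemisinin killed control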); conditions: P. falciparum Dd2 in RBCs, LDH growth readout, 72 h; at 2 µM; hits give high values
[2] = HepG2 cytotoxicity, primary screen, cytotoxicity control for P. falciparum antimalarial project, cell-based, ATP luminescence (AID 2303;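 active = inhibition above 50%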;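 also: 0% = DMSO wells and 100% = digitonin-killed cells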); conditions: HepG2 viability, 24-48 h, at 10 µM, hits give high values
[3] = molecular target: L-lactate dehydrogenase (Plasmodium falciparum (isolate CDC / Honduras)) (UniProt Q27743); assay: PfLDH activity inhibition – cell lysate, 3D7 strain, counter-screen for P. falciparum growth inhibition project (AID 2304);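 also: 0% = vehicle and 100% = reference inhibitor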; conditions: P. falciparum 3D7 crude extract, LDH APAD/NBT absorbance; at 2 µM; hits give high values
[4] = inhibition of 3D7 malaria parasite growth – strain 3D7 (AID 2306);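 also: 0% = DMSO wells and 100% = chloroquine plus artemisinin control wells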; conditions: P. falciparum 3D7 erythrocytic growth, LDH absorbance, 72 h; at 2 µM; hits give high values
[5] = molecular target: Calcium-dependent protein kinase 1 (Plasmodium falciparum (isolate 3D7)) (UniProt P62344); assay: PfCDPK1 kinase inhibitors, biochemical, TCAMS library (AID 1159585; cut-off not given, nearly all actives have IC50 up to about 0.98 µM;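 also: inhibitors leave more ATP so luminescence rises with inhibition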); conditions: recombinant PfCDPK1, Kinase-Glo ATP depletion luminescence
[6] = molecular target: Plasmodium falciparum protein kinase 6 (PK6, PF3D7_1337100) (UniProt Q8IDW1); assay: PfPK6 kinase inhibitors, biochemical, TCAMS library (AID 1159586); conditions: recombinant PfPK6, Kinase-Glo ATP depletion luminescence
[7] = molecular target: Protein kinase 7 (PK7), Plasmodium falciparum 3D7 (PF3D7_0213400) (UniProt Q7YTF7); assay: inhibition of Plasmodium PK7 catalytic activity – biochemical, TCAMS antimalarial set, Kinase-Glo luminescence (AID 1159587); conditions: recombinant PfPK7, Kinase-Glo ATP depletion luminescence
[8] = molecular target: Calcium-dependent protein kinase 4 (Plasmodium falciparum (isolate 3D7)) (UniProt Q8IBS5); assay: PfCDPK4 kinase inhibitors, biochemical, TCAMS library (AID 1159588; cut-off not given, nearly all actives have IC50 up to about 0.91 µM); conditions: recombinant PfCDPK4, Kinase-Glo ATP depletion luminescence
Chain of Calcium-dependent protein kinase 4 (Plasmodium falciparum (isolate 3D7)) (Q8IBS5 whole entry, looked up): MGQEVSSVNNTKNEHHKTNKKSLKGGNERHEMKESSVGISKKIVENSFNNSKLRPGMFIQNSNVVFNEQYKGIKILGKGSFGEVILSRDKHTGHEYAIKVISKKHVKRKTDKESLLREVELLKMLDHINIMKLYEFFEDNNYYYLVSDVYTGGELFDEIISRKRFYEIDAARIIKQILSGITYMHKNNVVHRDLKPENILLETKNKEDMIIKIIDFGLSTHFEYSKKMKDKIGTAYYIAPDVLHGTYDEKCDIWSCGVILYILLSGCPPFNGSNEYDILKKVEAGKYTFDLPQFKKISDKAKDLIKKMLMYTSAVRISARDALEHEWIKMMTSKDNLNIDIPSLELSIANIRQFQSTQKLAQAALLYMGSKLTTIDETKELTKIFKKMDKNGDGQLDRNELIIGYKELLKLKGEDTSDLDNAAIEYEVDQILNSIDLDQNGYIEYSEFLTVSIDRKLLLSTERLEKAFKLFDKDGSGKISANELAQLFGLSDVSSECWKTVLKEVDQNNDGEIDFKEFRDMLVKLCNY

Chain of Protein kinase 7 (PK7), Plasmodium falciparum 3D7 (PF3D7_0213400) (Q7YTF7 1-343): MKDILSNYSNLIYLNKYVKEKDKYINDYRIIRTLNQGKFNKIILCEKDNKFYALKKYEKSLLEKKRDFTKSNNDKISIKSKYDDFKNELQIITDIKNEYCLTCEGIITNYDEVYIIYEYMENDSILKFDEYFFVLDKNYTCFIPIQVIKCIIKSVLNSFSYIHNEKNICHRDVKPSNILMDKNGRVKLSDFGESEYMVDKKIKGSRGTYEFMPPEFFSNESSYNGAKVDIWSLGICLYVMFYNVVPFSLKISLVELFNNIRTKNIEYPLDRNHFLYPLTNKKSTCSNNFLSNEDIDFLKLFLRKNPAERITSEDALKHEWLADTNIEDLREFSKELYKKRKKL
Chain of L-lactate dehydrogenase (Plasmodium falciparum (isolate CDC / Honduras)) (Q27743 whole entry, looked up): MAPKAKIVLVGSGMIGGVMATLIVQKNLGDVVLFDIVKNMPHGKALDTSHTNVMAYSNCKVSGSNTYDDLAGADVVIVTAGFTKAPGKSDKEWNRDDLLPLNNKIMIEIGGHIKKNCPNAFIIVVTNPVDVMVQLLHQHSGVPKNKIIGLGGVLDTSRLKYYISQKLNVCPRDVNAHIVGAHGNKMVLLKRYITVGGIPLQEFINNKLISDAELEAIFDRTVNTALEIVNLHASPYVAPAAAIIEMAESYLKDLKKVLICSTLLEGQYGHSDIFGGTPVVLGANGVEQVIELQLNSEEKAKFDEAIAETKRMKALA
Chain of Calcium-dependent protein kinase 1 (Plasmodium falciparum (isolate 3D7)) (P62344 whole entry, looked up): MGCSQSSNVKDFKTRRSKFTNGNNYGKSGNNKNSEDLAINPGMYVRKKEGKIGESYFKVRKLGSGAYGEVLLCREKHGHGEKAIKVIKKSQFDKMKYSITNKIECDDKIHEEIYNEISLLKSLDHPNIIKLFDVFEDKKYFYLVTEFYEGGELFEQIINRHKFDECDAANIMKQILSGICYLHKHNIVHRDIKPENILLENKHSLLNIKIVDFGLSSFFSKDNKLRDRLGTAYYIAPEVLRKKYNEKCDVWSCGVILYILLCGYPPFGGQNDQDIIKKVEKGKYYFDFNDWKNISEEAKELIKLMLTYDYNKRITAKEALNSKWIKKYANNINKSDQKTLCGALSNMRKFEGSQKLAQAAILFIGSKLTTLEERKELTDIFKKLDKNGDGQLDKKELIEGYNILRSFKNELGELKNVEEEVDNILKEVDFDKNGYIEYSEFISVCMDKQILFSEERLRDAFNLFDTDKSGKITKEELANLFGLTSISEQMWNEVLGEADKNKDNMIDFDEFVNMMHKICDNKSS
Chain of Plasmodium falciparum protein kinase 6 (PK6, PF3D7_1337100) (Q8IDW1 1-305): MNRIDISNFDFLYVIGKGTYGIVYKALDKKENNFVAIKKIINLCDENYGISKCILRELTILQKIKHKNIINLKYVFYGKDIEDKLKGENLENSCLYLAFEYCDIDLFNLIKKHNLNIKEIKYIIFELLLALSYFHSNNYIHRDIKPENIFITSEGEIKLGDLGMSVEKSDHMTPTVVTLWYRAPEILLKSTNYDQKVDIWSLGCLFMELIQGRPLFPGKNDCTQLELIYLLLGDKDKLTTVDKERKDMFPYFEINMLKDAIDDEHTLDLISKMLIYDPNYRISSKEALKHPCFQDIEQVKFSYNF

| SMILES | growth inhibition [1] | inhibition [2] [%] | inhibition [3] [%] | growth inhibition [4] | outcome [5] | outcome [6] | outcome [7] | outcome [8] |
| --- | --- | --- | --- | --- | --- | --- | --- | --- |
| CCCc1cn2c3c(cc(C(=O)N[C@@H](Cc4ccccc4)[C@H](O)CNC4CCCCC4)cc13)N(CC)S(=O)(=O)CC2 | 98% (active) | 2 | -2 | 98% (active) | inactive | inactive | inactive | inactive |
| Cc1ccc(CN2CCN(Cc3cccc(NC(=O)c4cccs4)c3)CC2)cc1C | 68% (active) | 41 | 2 | 96% (active) | inactive | inactive | inactive | inactive |
| CCc1nc2c(N)nc(N)nc2nc1-c1ccc(OC)cc1 | -3% | 44 | 2 | 86% (active) | inactive | inactive | inactive | inactive |
| CN(C)CCCOc1ccc(CCCCc2ccc(Cl)cc2C(=O)c2ccccc2)cc1 | 8% | 8 | -7 | 92% (active) | inactive | inactive | inactive | inactive |
